A selection: hits, their analogues and other compounds. The true share with any hit is near 9.5%.
RE007 growth inh: less growth of the S. pombe RE007 Vpr strain. S. pombe RE007 Vpr strain, BacTiter-Glo ATP luminescence, 24 h. AID 651644. 360,000 tested, 0.21% active. Potency, µM (highest dose often 92.2 µM), for the others: top-dose activity change, negative = less growth, most hits filed as inhibitors; active means well fitted falling curve with a large enough effect; inconclusive means small, poorly fitted or top-dose-only effect; inactive means no such curve, though single readings can be large or run the other way; further: on the % scale 0 is the no-effect control and ±100 the full control effect; nearly all actives have a fitted effect of over 50% in size
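Fission yeast strain RE007, carrying one chromosomally integrated HIV-1 vpr copy, was seeded at OD 0.01 in PMG+AL medium with 23 nL pinned compound. After 24 h at 30 °C and 99% humidity, viability was read by BacTiter-Glo luminescence.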
NS1 inh: blocks influenza NS1 protein function | Potency, µM (top dose mostly 46.1 µM), for inactives: at the highest dose activity, positive = more growth | 270,000 tested, 0.4% active; calls by dose curve; further: actives are rising curves; nearly all actives have a fitted effect of over 50% in size
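In this qHTS, NS1 from influenza A is expressed in budding yeast, where it slows growth. Cells are switched from glucose to 2% galactose medium (pH 6.0, -URA), treated with compound, and growth recovery is read at OD600.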
Pf growth 96h: P. falciparum growth inhibition at 96 hours | Potency, µM (titrated, usually from 28.7 µM), without a hit: top-dose activity change, negative = inhibition, hits mostly inhibitors | 320,000 tested, 6.9% active | P. falciparum luciferase reporter growth, 96 h; further: on the % scale 0 is the no-effect control and ±100 the full control effect
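P. falciparum expressing integrated firefly luciferase grown in erythrocytes (2% hematocrit, 0.05% parasitemia final) with compounds for 96 hours at 37 C, 5% CO2. Growth inhibition read as loss of luminescence after adding luciferase detection reagent.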
Pf growth 48h: inhibits P. falciparum growth in the first generation, 48 h. 310,000 tested, 5.9% active. AID 504832. P. falciparum luciferase growth in erythrocytes, 48 h. Potency, µM (top dose mostly 28.7 µM), inactives show at the highest dose activity change, negative = inhibition, actives largely listed as inhibitors; further: on the % scale 0 is the no-effect control and ±100 the full control effect
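Read-out is firefly luciferase luminescence from an integrated reporter in P. falciparum, so falling signal marks reduced parasite growth. Infected erythrocytes were at 2% hematocrit and 0.1% parasitemia (final) in Albumax-supplemented RPMI 1640.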
SARS PLP yeast: SARS-CoV PLP inhibition in yeast | Potency, µM (doses to about 32.9 µM), for the others: at the top dose activity, positive = growth rescue, usual class: activators | 330,000 tested, 0.19% active | S. cerevisiae expressing SARS-CoV PLpro, growth rescue; calls by dose curve; further: 0% is about no effect; nearly all actives have a fitted effect of over 55% in size
Numbers without * were called inactive; i = inactive; u = inconclusive; x = no result given; [ ] = dose if it differs, or a comment. Unless noted, the call rests on the fitted dose curve; in most records, active means well fitted inhibition curve with a large enough effect; inconclusive means small, poorly fitted or top-dose-only effect, or another doubt; inactive means no such curve, though single readings can be large or run the other way. Potency means the concentration at half of the fitted maximal effect.

SMILES	RE007 growth inh	NS1 inh	Pf growth 96h	Pf growth 48h	SARS PLP yeast
Cn1ncc2c1NC(c1ccc(F)cc1)SCC2=O (stereo not drawn)	-1%	x	x	x	x
Oc1ccc(Cl)cc1CNCc1cccc2ccccc12	-18%	x	0.93µM*	0.41µM*	0%
CC(=O)N=c1c(C#N)cc2c(=O)n3ccccc3nc2n1Cc1ccccc1	-17%	9%	8.3µM*	u	-12%
COc1ccc(CC(=O)NCCC2=CCCCC2)cc1	155%	x	-7%	-8%	-1%
Cc1cc(C)cc(-n2cc[nH]c2=S)c1	8%	17%	9%	-5%	20%
COC(=O)[C@@]12C[C@@H](CC(=O)N3CCN(C(=O)C4CC4)CC3)C(=O)N(Cc3ccco3)C1=CCC(C)(C)C2	5%	x	x	x	x
CC1(C)Cc2c(cnn2-c2ccccc2)C(NC(=O)CCCn2cncn2)C1 (stereo not drawn)	-12%	9%	12µM*	-19%	0%
Cc1ccccc1S(=O)(=O)Cc1ccc(C(=O)NCc2cccs2)o1	15%	-15%	u	x	8%
Cc1ccc(C(=O)N(CCCN(C)C)c2nc3ccc(Cl)cc3s2)cc1C	1%	x	u	12µM*	-5%
N#Cc1ccccc1S(=O)(=O)N1CCN(C(=O)C2CC(=O)N(c3ccc4c(c3)OCCO4)C2)CC1 (stereo not drawn)	8%	x	x	x	4%
O=C(NCCCN1CCN(CCCNC(=O)c2cccc(Cl)c2)CC1)c1cccc(Cl)c1	0%	-5%	12µM*	u	-2%
CCOC(=O)Nc1ccc(S(=O)(=O)Nc2cc(C)on2)cc1	1%	1%	54%	-11%	1%
CN(C)CCCNC(=O)c1cc(C(=O)c2cccc(Cl)c2Cl)c[nH]1	0%	3%	-11%	-15%[0.00184 µM]	1%
C/C(=N\NC(=S)Nc1c(C)cccc1C)c1cc2ccccc2o1	8%	11%	12µM*	u	6%
CCn1c(=O)c2[nH]c(SC)nc2n(CC)c1=O	18%	x	x	x	x
O=C(CCn1cccc1)NCc1ccccc1	-17%	10%	8.3µM*	34%	-4%
COc1ccc(NC(=S)N2CCCN(Cc3cc(C)ccc3C)C2)cc1	3%	x	u	10µM*	3%
CC1(C(=O)NS(=O)(=O)c2ccc3ccccc3c2)CCN1C(=O)Cc1ccc(Cl)cc1Cl (stereo not drawn)	13%[18.4 µM]	x	x	x	x
CC(OC(=O)c1ccc(NC(=O)CC#N)cc1)C(=O)NC(c1ccccc1)c1ccccc1 (stereo not drawn)	-5%	x	x	x	-1%
Cc1ccc(-c2ccc(C(=O)O)[nH]2)cc1	-11%	-156%	6.6µM*	30%	3%
COc1ccc(OC)c(C2(O)CSC(=Nc3cccnc3)N2Cc2ccco2)c1 (stereo not drawn)	9%	-12%	4.7µM*	12µM*	-4%
O=C(Nc1cccnc1)c1cc(-c2cccs2)on1	6%	-13%	10µM*	235%	-11%
FC(F)(F)c1ccc(Cl)c(NC(=S)N/N=C/c2ccccc2Cl)c1	6%	0%	1.5µM*	u	-3%
COC(=O)c1ccc(NC(=O)CCN2CCN(c3ccccc3)CC2)cc1	0%	-4%	-26%	u	-1%
CCN1C(=O)[C@H]2[C@H]3CN=C(SCc4ccc(Cl)cc4)N3[C@@](C)(C(=O)OC)[C@H]2C1=O	-23%	x	x	x	-10%
SMILES	RE007 growth inh	NS1 inh	Pf growth 96h	Pf growth 48h	SARS PLP yeast
COc1cc(/C=C(/C#N)C(=O)Nc2ccccc2)ccc1OCc1ccc(C(=O)O)cc1	-5%	x	-98%	-1%	-2%
COC(=O)C1=C(c2cccc(OCc3ccccc3)c2)C[C@@H]2CC[C@H]1N2C(=O)NCc1ccc(OC)cc1	11%	x	u	7.4µM*	-2%
CCC1CN(C(=O)N2CCC(C(=O)Nc3ccccc3F)CC2)c2ccccc2O1 (stereo not drawn)	9%	-22%	u	-12%	1%
O=C(Nc1ccc2c(c1)OCO2)C1CCN(C(=O)c2ccc(Br)cc2)CC1	-6%	x	u	1%[5.75 µM]	0%
COc1cccc(C2c3[nH]c4ccccc4c3C[C@H]3C(=O)N(CCCCCO)CC(=O)N23)c1 (stereo partly drawn)	-8%	-2%	u	u	1%
Cc1cnc(CN2CCc3c([nH]c4ccccc34)C2C2CCCCC2)[nH]1 (stereo not drawn)	-19%	4%	u	-2%	1%
Cc1ccc(S(=O)(=O)N(C)C)cc1NC(=O)CSc1nc2ccccc2[nH]1	4%	-10%	9.3µM*	u	7%
N=C(N)SCc1cccc(-c2nc3ccccc3c(=O)o2)c1	x	0%	x	x	x
O=C(NC(=S)Nc1cc(C(F)(F)F)ccc1Cl)c1ccccc1	1%	21%	u	22%	3%
Cc1ccc(C2C3=C(CC(C)(C)CC3=O)NC3=C2C(=O)c2ccccc23)cc1 (stereo not drawn)	1%	u	1.9µM*	5.2µM*	12%
Cc1cc(N/N=C/c2cccc(F)c2)nc(NCc2ccccc2)n1	2%	-54%	u	u	0%
COc1ccc(C2(c3ccc(OC)cc3)NC(=O)N(CC(=O)Nc3ccccc3C)C2=O)cc1	-2%	2%	-8%	31%	0%
COc1ccc(NC(=O)CC2C(=O)N(c3cccc(OC)c3)C(=O)N2C(C)C)cc1 (stereo not drawn)	4%	x	18%	-17%	0%
CCOC(=O)c1sc(NC(=O)c2c(C)nn(Cc3ccccc3)c2C)cc1C	-2%	-31%	1%	9.3µM*	-3%
COc1cc2c(C(=O)NCCCN3CCN(c4cccc(Cl)c4)CC3)cn(C)c(=O)c2cc1OC	2%	-1%	u	u	-6%
CCCC(=O)O[C@]1(C(=O)CCl)[C@H](C)C[C@@H]2[C@H]3CCC4=CC(=O)C=C[C@]4(C)[C@@]3(F)C(=O)C[C@@]21C	x	x	1.9µM*	u	x
OC(CN1CCOCC1)c1ccc(F)cc1 (stereo not drawn)	4%	x	0%	6%	-1%
CC(C)Cc1nc2ccccc2[nH]1	-4%	0%	6%	0%	1%
COc1cc(C(=O)OCC(=O)Nc2ccc(N3CCOCC3)cc2)ccc1OCC(C)C	-2%	x	6%	-16%	x
O=C(NC(=S)N1CCCc2ccccc21)c1ccc([N+](=O)[O-])cc1	10%	14%	7.4µM*	u	-4%
CSCc1c(C(=O)Nc2ccccc2N2CCOCC2)oc2ccccc12	8%	x	-113%	12µM*	-2%
Cc1nnc(NC(=O)CCn2c(=O)oc3ccccc32)s1	-7%	3%	47%	9%	-1%

Screening results from PubChem BioAssay.
